Inconclusive results are not listed. A call without a number means that no potency is given here. More than one record can exist for a structure, and the calls need not agree. The source made the active and inactive calls. Calls come from the whole dose curve.
Potency is the fitted concentration of half-maximal effect.

The test in a line: qHTS assay for small molecule disruptors of the mitochondrial membrane potential - cell viability (AID 720634). Note: nearly all actives have a fitted effect of over 20% in size. The conditions noted are these: HepG2 viability, ATP luminescence (CellTiter-Glo), 1 h; series mostly up to 83.2 µM. An excerpt: U.S. Tox21 Program National Center for Advancing Translational Sciences [NCATS] NIH Chemical Genomics Center [NCGC] U.S. Environmental Protection Agency [EPA] National Institutes of Environmental Health Sciences [NIEHS] National Toxicology Program [NTP] U.S. Food and Drug Administration [FDA] Tox21 Assay Overview: Mitochondrial membrane potential (MMP), one of the parameters for mitochondrial function, is generated by mitochondrial electron transport chain that creates an electrochemical gradient by a series of redox reactions. This gradient drives the synthesis of ATP, a crucial molecule for various cellular processes. Measuring MMP in living cells is commonly used to assess the effect of chemicals on mitochondrial function; decreases in MMP can be detected using lipophilic cationic fluorescent dyes. […] The dye accumulates in the mitochondria of healthy cells as aggregates, with red fluorescence. The mitochondrial potential decreases and the dye could not accumulate in the mitochondria and remains in the cytoplasm in monomers, with green fluorescence. In addition to the mitochondrial potential assay, these cells were also used to test the cytotoxicity by determining the cell viability in the culture based on the quantitation of ATP present. The cytotoxicity was measured in the same assay well of MMP assay.
Tox21 Assay Protocol Summary: 2,000 HepG2 cells in 5 uL/well were dispensed into black, clear-bottom 1536-well plates using a Multidrop Combi (Thermo Scientific) dispenser. The assay plates were incubated for an overnight at 37 C to allow cells to attach to the wells, followed by the transfer of 23 nL compound or DMSO vehicle by a pin tool (Kalypsys). The plates were incubated for 1 hr at 37 C and 5% CO2, followed by the addition of 5 uL of 2X m-MPI dye into each well using Flying Reagent Dispenser (Aurora Discovery) and then CellTiter-Glo reagent was added at 4 uL/well and incubated 30 min at room temperature. Then luminescence intensity was quantified on a ViewLux CCD-based plate reader.
On the technique in general: Quantitative high-throughput screening tests each substance at several concentrations.
`CCCCn1cc[n+](C)c1.[Cl][Fe-]([Cl])([Cl])[Cl]`: the Potency entry is “inactive”.

Turning to `COc1ccc2c(c1OC)C(=O)O[C@@H]2[C@H]1c2cc3c(cc2CCN1C)OCO3`, the Potency entry is “inactive”.

As to `COC(=O)C(C)N(C(=O)c1ccco1)c1c(C)cccc1C` (stereo not given), the Potency result was “inactive”.

`CCC[CH2][Sn]([CH2]CCC)([O]C(C)=O)[O]C(C)=O`: the Potency result is “inactive”.

As for `Clc1cc(Cl)c(-c2cc(Cl)c(Cl)cc2Cl)cc1Cl`, the Potency entry is “inactive”.

Regarding `CCN(CC)Cc1nccn1-c1ccc([N+](=O)[O-])cc1C(=O)c1ccccc1Cl`, the Potency entry was “inactive”.

In the case of `CCCCN(CCCC)C(=S)[S-].CCCCN(CCCC)C(=S)[S-].[Ni+2]`, the Potency entry is “inactive”.

Turning to `C1=CCC=C1`, the Potency entry was “inactive”.

Take `c1ccc(Nc2ccc(Nc3ccccc3)cc2)cc1`: the Potency is 24.2 µM (active).

On to `CNC(=O)Oc1cc(C)cc(C(C)C)c1`, for which the Potency entry was “inactive”.

Take `C#CC1(O)CCCCC1`: the Potency entry was “inactive”.

`CCCC[N+]1(C)CCCC1` (tested in a mixture with another compound): the Potency result is “inactive”.

Consider `CCn1cc[n+](C)c1` (tested in a mixture with another compound), for which the Potency result is “inactive”.

In the case of `COc1ccc2c3c1O[C@H]1[C@H](O)CC[C@H]4[C@@H](C2)N(C)CC[C@@]341`, the Potency entry was “inactive”.

Turning to `O.O.O.O=C([O-])[C@H]([O-])[C@@H]([O-])C(=O)[O-].O=C([O-])[C@H]([O-])[C@@H]([O-])C(=O)[O-].[K+].[K+].[Sb+3].[Sb+3]`, the Potency result was “inactive”.

As for `Oc1cccc(Cl)c1Cl`, the Potency result was “inactive”.

On to `CCC[CH2][Sn]([CH2]CCC)([CH2]CCC)[O][Sn]([CH2]CCC)([CH2]CCC)[CH2]CCC`, for which the Potency is 1.68 µM (active).

`COP(=O)(OC)Oc1ccc([N+](=O)[O-])cc1`: the Potency result was “inactive”.

Take `CN1CCc2cc3c(cc2C1O)OCO3` (stereo not given): the Potency result is “inactive”.

As for `ClSC(Cl)(Cl)Cl`, the Potency result was “inactive”.

In the case of `CN1C(=O)[C@@H](NC(=O)c2cc3ccccc3[nH]2)N=C(c2ccccc2)c2ccccc21`, the Potency entry is “inactive”.

Turning to `CN`, the Potency entry was “inactive”.

With `CCCN`, the Potency entry was “inactive”.

`COP(=O)(OC)O/C(=C\Cl)c1cc(Cl)c(Cl)cc1Cl`: the Potency result is “inactive”.

As for `Cc1nn(-c2cc(NS(C)(=O)=O)c(Cl)cc2Cl)c(=O)n1C(F)F`, the Potency result was “inactive”.

In the case of `Clc1ccc(C(Cl)(Cl)Cl)cc1Cl`, the Potency entry is “inactive”.

On to `Oc1ccc([C@H]2CNCc3c2ccc(O)c3O)cc1O`, for which the Potency result was “inactive”.

As for `S=C=Nc1ccccc1`, the Potency result was “inactive”.

For `ClCBr`, the Potency entry was “inactive”.

In the case of `CN1[C@@H]2CC[C@H]1CC(O)C2` (stereo not given in full), the Potency entry is “inactive”.

For `CN/C(=N\[N+](=O)[O-])NCc1cnc(Cl)s1`, the Potency entry was “inactive”.

Turning to `COc1c2c(cc3c1OCO3)CCN(C)C2`, the Potency entry is “inactive”.

With `CC(C)C(Nc1ccc(C(F)(F)F)cc1Cl)C(=O)OC(C#N)c1cccc(Oc2ccccc2)c1` (stereo not given), the Potency entry is “inactive”.

For the compound `CNC(=O)CSP(=O)(OC)OC`, the Potency entry is “inactive”.

With `O=[N+]([O-])c1ccc(Cl)c(Cl)c1Cl`, the Potency result was “inactive”.

As for `CCCCN(CCCC)C(=S)S`, the Potency result was “inactive”.

Regarding `C=CC(=C)C`, the Potency result was “inactive”.

In the case of `COCCC#N`, the Potency entry was “inactive”.

For the compound `CCCCCCCCCCCCCCn1cc[n+](C)c1`, the Potency is 54.6 µM (active) and inactive.

For `O=C(N[C@@H]1N=C(c2ccccc2F)c2cccc3c2N(CC3)C1=O)c1cc2ccccc2[nH]1`, the Potency entry was “inactive”.

The values above are taken from PubChem BioAssay (Tox21).
